This note sets out measurements from publication PMC7862700, “An all-to-all approach to the identification of sequence-specific readers for epigenetic DNA modifications on cytosine”.

Common to all, as to test: DAPPL (digital affinity profiling via proximity ligation, sequencing); 10 mM Tris-HCl pH 7.5, 50 mM NaCl, 1 mM DTT, 4% glycerol, room temperature, 30 min; GST-TFs on glutathione beads, 16-mer random dsDNA library, 0.1% formaldehyde crosslink after washing; high values mean tight binding
The target of one assay is T1, FLI1 (Homo sapiens, UniProt Q01543 1-452).
T1 sequence: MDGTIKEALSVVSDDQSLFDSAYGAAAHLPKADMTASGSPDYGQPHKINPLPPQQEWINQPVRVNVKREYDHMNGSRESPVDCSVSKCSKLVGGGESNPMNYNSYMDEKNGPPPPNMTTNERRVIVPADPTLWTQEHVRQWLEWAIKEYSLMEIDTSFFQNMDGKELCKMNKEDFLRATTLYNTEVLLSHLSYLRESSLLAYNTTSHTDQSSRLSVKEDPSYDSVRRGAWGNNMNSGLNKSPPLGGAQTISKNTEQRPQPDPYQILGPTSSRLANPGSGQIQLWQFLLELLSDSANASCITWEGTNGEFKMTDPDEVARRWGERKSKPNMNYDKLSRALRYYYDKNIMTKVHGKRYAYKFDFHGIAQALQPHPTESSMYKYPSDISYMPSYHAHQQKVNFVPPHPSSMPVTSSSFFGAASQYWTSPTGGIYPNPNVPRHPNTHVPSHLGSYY
As to conditions: protein: recombinant; tags: N-terminal GST; dsDNA, one strand shown. A digest of the protocol:
(§1)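 Human transcription factors were made in yeast as GST fusions, captured on glutathione beads and barcoded with DNA. With a tag-only sample included, the pool was incubated with 200 nmole of a random double-stranded 16-mer DNA library in Tris/NaCl/DTT/glycerol buffer at room temperature for 30 min, then crosslinked with 0.1% formaldehyde after washing, ligated by proximity, amplified and sequenced. For binding signal, each hexamer's read frequency for a factor is divided by its frequency for the tag-only sample.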

Another assay addresses T2, ELK1 (Homo sapiens, UniProt P19419 1-428).
T2 sequence: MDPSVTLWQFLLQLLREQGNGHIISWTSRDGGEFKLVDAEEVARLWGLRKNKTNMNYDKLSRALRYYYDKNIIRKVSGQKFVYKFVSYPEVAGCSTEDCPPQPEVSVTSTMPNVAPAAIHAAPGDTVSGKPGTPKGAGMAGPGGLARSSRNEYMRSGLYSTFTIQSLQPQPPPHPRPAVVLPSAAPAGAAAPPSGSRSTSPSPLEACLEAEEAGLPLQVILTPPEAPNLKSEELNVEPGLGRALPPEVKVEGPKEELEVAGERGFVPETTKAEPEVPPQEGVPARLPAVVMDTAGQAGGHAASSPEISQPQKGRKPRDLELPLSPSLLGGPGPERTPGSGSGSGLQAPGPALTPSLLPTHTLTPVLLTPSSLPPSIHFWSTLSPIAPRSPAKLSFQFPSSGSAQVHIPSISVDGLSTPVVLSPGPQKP
As to conditions: protein: recombinant; tags: N-terminal GST; dsDNA, one strand shown. An outline of the steps: as §1

A further assay deals with T3, GABPA (Homo sapiens, UniProt Q06546 1-454).
T3 sequence: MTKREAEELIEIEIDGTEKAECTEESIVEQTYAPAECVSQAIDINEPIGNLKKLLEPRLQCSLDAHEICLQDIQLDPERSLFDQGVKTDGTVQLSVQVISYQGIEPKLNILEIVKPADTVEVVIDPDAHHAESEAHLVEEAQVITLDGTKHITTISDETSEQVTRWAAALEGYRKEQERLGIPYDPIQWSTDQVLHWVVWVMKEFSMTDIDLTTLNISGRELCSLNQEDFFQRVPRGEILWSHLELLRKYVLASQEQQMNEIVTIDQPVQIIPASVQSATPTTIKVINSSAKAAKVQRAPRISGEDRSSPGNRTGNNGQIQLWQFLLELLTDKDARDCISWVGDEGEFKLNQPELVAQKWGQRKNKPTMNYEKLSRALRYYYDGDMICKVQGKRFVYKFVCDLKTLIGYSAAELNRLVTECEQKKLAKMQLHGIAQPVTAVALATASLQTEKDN
Conditions: protein: recombinant; tags: N-terminal GST; dsDNA, one strand shown. An outline of the steps:
as §1

For the next assay, the target named is T4, ERG (Homo sapiens, UniProt P11308 1-479).
T4 sequence: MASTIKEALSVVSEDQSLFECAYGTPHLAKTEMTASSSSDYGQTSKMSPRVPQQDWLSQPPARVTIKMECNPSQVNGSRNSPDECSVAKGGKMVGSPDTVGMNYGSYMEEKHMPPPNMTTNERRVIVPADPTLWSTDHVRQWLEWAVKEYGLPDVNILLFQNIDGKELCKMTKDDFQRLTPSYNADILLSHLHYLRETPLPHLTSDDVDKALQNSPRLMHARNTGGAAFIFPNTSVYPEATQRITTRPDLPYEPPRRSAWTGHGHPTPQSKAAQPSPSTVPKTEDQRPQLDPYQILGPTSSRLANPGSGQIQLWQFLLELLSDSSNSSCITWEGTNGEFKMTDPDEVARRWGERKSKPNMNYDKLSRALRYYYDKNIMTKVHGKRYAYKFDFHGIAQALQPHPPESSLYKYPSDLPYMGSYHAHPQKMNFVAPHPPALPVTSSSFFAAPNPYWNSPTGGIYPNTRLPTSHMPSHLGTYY
Conditions: protein: recombinant; tags: N-terminal GST; dsDNA, one strand shown. An outline of the steps:
as §1

For another assay, the target named is ELF1 (Homo sapiens, UniProt P32519 1-619). As to conditions: protein: recombinant; tags: N-terminal GST; dsDNA, one strand shown. A digest of the protocol: as §1
Sequence of ELF1 (P32519 whole entry): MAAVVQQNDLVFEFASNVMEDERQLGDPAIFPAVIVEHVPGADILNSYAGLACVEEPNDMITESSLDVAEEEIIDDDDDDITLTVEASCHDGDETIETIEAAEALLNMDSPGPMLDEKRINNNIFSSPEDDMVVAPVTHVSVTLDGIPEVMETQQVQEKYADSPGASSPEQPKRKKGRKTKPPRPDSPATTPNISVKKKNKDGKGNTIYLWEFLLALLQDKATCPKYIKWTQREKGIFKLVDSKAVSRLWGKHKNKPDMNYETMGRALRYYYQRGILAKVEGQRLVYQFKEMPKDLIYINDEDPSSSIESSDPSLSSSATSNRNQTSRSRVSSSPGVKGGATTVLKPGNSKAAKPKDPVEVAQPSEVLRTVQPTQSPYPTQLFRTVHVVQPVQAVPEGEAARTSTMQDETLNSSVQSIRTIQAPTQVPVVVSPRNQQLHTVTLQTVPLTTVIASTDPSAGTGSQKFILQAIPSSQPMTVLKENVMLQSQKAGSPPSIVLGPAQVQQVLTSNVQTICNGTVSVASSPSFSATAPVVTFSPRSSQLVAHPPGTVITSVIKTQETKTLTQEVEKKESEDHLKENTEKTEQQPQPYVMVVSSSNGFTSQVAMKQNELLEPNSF
In the next assay the target is T5, EHF (Homo sapiens, UniProt Q9NZC4 1-300).
T5 sequence: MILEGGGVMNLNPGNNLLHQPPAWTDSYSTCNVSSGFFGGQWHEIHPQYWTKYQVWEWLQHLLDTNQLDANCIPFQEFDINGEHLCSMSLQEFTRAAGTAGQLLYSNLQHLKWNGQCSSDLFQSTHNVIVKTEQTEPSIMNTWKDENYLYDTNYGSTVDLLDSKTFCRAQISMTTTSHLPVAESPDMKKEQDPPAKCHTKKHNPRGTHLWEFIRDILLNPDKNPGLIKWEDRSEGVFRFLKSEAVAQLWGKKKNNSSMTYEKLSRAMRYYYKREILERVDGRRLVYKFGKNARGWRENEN
As to conditions: protein: recombinant; tags: N-terminal GST; dsDNA, one strand shown. A digest of the protocol: as §1

A further assay has as its target SPI1 (Homo sapiens, UniProt P17947 1-270). Conditions: protein: recombinant; tags: N-terminal GST; dsDNA, one strand shown. An outline of the steps:
as §1

The next assay has as its target SPIB (Homo sapiens, UniProt Q01892 1-262). As to conditions: protein: recombinant; tags: N-terminal GST; dsDNA, one strand shown. A digest of the protocol:
as §1

A further assay concerns the target T6, ELK3 (Homo sapiens, UniProt P41970 1-407).
T6 sequence: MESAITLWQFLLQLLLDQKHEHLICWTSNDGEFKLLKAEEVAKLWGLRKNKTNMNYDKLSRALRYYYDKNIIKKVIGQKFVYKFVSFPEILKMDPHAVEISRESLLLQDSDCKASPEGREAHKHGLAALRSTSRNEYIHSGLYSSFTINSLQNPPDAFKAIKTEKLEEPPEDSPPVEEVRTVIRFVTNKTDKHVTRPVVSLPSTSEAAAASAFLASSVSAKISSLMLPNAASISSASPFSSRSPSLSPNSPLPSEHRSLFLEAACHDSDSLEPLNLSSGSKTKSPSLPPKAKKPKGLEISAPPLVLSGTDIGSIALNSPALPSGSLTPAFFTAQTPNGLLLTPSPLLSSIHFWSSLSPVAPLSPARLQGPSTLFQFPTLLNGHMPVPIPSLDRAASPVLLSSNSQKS
As to conditions: protein: recombinant; tags: N-terminal GST; dsDNA, one strand shown. A digest of the protocol:
as §1

The target in a further assay is T7, FEV (Homo sapiens, UniProt Q99581 1-238).
T7 sequence: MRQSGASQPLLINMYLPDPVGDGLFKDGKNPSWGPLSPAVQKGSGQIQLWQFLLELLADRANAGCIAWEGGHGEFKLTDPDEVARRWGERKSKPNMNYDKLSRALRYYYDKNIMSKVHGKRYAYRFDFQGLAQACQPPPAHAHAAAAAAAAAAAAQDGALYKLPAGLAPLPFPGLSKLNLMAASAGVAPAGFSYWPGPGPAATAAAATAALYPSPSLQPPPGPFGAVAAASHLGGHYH
Conditions: protein: recombinant; tags: N-terminal GST; dsDNA, one strand shown. A digest of the protocol: as §1

The target of the next assay is ETV5 (Homo sapiens, UniProt P41161 1-510). As to conditions: protein: recombinant; tags: N-terminal GST; dsDNA, one strand shown. A digest of the protocol: as §1
Sequence of ETV5 (P41161 whole entry): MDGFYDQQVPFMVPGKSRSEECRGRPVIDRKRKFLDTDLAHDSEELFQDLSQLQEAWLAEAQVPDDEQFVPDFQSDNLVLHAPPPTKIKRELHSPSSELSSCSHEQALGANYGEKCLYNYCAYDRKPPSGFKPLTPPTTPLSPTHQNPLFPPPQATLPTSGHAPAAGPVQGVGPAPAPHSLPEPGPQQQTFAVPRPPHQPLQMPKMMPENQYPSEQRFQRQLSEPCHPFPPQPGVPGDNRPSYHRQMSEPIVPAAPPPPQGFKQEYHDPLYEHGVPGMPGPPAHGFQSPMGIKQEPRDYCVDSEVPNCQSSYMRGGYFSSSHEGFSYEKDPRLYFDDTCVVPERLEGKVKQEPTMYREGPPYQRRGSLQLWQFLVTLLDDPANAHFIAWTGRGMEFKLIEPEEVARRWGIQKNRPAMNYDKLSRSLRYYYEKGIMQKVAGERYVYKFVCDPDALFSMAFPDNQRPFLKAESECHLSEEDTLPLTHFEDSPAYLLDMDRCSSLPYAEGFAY
The target of the next assay is HSF1 (Homo sapiens, UniProt Q00613 1-529). Conditions: protein: recombinant; tags: N-terminal GST; chain copies: 3; dsDNA, one strand shown. A digest of the protocol: as §1
Sequence of HSF1 (Q00613 whole entry): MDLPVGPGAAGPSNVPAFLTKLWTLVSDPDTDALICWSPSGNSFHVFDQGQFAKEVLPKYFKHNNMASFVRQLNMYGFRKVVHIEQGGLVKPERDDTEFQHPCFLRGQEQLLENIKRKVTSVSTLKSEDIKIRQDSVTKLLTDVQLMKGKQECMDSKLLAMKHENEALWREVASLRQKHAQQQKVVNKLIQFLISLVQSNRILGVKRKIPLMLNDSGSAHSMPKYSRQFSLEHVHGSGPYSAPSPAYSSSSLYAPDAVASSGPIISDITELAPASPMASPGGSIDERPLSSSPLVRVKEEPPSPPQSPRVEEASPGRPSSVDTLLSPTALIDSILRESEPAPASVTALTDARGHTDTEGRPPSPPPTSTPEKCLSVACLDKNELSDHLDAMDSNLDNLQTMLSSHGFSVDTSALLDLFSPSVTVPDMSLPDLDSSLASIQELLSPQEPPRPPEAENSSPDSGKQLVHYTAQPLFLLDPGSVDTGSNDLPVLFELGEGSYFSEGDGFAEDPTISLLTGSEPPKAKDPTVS
The target in another assay is T8, SPIC (Homo sapiens, UniProt Q8N5J4 1-248).
T8 sequence: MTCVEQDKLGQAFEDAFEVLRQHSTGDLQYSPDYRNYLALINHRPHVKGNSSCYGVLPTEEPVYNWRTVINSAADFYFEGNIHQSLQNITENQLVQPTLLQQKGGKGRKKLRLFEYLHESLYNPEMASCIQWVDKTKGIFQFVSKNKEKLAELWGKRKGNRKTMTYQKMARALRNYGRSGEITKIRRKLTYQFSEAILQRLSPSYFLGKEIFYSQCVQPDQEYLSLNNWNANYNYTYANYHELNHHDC
Conditions: protein: recombinant; tags: N-terminal GST; dsDNA, one strand shown. A digest of the protocol: as §1

A further assay concerns the target ELF4 (Homo sapiens, UniProt Q99607 1-663). Conditions: protein: recombinant; tags: N-terminal GST; dsDNA, one strand shown. An outline of the steps: as §1
The target in the next assay is T9, ELK4 (Homo sapiens, UniProt P28324-2 1-405).
T9 sequence: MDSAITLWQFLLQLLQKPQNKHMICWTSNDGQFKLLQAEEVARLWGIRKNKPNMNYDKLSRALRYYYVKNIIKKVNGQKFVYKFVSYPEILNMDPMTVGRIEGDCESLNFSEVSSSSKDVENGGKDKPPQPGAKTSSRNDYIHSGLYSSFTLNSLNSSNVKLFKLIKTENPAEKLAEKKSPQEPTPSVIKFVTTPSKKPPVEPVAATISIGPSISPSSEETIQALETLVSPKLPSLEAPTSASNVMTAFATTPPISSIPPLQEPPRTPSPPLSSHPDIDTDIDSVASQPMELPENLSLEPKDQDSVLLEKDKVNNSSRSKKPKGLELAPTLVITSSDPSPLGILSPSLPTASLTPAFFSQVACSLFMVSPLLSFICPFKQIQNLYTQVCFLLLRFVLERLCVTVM
As to conditions: protein: recombinant; tags: N-terminal GST; dsDNA, one strand shown. An outline of the steps: as §1

The next assay deals with T10, ETV2 (Homo sapiens, UniProt O00321 1-342).
T10 sequence: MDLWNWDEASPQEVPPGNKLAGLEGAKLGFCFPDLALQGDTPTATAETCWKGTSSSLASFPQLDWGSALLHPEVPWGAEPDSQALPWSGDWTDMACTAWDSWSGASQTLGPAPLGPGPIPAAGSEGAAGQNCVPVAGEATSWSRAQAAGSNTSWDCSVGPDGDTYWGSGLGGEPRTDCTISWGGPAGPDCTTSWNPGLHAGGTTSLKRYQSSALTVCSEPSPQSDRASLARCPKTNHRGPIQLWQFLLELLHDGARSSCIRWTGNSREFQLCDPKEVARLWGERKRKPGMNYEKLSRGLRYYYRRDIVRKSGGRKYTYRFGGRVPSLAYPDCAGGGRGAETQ
As to conditions: protein: recombinant; tags: N-terminal GST; dsDNA, one strand shown. A digest of the protocol:
as §1

The target of the next assay is T11, ELF3 (Homo sapiens, UniProt P78545 1-371).
T11 sequence: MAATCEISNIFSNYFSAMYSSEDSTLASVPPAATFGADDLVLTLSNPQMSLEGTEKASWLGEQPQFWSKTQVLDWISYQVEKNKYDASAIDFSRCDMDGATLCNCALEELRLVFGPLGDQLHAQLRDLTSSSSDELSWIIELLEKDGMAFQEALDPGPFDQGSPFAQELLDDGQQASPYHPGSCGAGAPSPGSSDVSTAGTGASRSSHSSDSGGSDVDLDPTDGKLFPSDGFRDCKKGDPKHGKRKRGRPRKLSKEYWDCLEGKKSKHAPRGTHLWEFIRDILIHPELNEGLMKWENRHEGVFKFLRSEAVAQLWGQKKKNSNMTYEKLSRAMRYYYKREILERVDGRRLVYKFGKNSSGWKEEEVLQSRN
Conditions: protein: recombinant; tags: N-terminal GST; dsDNA, one strand shown. An outline of the steps: as §1

A further assay deals with CRX (Homo sapiens, UniProt O43186 1-299). As to conditions: protein: recombinant; tags: N-terminal GST; dsDNA, one strand shown. An outline of the steps: as §1
Sequence of CRX (O43186 whole entry): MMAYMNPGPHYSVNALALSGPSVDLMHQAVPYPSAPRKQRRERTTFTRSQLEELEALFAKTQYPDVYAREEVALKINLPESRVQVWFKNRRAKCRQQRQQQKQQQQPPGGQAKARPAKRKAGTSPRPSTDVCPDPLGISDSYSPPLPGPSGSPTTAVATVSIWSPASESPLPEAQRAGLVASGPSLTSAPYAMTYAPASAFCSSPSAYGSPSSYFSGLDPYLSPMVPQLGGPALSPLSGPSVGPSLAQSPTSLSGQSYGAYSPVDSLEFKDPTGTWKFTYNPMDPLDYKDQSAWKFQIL
Another assay addresses ETV1 (Homo sapiens, UniProt P50549 1-477). Conditions: protein: recombinant; tags: N-terminal GST; dsDNA, one strand shown. An outline of the steps: as §1

Sequence of SPIB (Q01892 whole entry): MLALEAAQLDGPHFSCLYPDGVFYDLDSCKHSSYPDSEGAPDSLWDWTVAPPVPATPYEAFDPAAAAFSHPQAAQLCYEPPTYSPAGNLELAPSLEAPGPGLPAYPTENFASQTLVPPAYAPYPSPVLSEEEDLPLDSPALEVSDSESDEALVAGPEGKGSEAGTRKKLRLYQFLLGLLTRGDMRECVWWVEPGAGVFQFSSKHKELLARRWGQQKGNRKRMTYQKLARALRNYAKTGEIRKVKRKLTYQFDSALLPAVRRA
Sequence of ELF4 (Q99607 whole entry): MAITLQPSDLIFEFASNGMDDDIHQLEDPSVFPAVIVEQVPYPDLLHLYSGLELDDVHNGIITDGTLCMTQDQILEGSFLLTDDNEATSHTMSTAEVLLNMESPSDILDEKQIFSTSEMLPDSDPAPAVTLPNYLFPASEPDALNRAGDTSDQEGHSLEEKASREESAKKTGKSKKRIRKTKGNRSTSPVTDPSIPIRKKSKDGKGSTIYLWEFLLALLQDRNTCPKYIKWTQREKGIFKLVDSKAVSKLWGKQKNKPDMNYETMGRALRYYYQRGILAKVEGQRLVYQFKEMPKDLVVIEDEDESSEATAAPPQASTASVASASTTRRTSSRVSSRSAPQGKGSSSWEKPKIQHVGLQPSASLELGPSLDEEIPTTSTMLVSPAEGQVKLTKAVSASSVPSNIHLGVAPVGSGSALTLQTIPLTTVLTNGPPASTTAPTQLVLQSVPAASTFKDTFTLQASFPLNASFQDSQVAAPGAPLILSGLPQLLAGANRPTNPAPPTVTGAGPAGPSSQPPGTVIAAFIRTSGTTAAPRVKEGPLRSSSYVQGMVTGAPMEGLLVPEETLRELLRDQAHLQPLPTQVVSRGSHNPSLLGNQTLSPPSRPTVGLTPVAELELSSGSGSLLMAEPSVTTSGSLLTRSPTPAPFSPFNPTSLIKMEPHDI
Sequence of ETV1 (P50549 whole entry): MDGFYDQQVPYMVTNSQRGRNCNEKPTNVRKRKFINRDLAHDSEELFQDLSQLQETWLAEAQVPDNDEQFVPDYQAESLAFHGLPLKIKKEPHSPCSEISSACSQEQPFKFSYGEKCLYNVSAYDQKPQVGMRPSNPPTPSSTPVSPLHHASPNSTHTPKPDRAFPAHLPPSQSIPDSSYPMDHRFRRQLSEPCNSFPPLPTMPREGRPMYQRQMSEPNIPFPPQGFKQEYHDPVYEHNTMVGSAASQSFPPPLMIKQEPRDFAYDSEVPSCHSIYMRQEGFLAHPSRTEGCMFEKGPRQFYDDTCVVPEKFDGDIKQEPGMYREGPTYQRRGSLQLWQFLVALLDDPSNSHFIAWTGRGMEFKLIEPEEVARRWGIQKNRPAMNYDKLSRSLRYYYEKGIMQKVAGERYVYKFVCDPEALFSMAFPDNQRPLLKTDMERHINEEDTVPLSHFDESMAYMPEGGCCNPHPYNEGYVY

Consider TACATC, for which the binding signal is 1.63 fold enrichment (6-mer frequency, TF over GST control) with FLI1; 1.67 fold enrichment (6-mer frequency, TF over GST control) with ELK1; 1.51 fold enrichment (6-mer frequency, TF over GST control) with GABPA; 1.65 fold enrichment (6-mer frequency, TF over GST control) in the assay with ERG; 1.53 fold enrichment (6-mer frequency, TF over GST control) with ELF1; 1.6 fold enrichment (6-mer frequency, TF over GST control) with EHF. Besides, the binding signal was 1.57 fold enrichment (6-mer frequency, TF over GST control) with SPI1; 1.65 fold enrichment (6-mer frequency, TF over GST control) with SPIB; 1.74 fold enrichment (6-mer frequency, TF over GST control) with ELK3; 1.77 fold enrichment (6-mer frequency, TF over GST control) with FEV; 1.63 fold enrichment (6-mer frequency, TF over GST control) in the assay with ETV5; 1.09 fold enrichment (6-mer frequency, TF over GST control) with HSF1. For the same sequence, the binding signal is 1.61 fold enrichment (6-mer frequency, TF over GST control) with SPIC; 1.56 fold enrichment (6-mer frequency, TF over GST control) with ELF4; 1.53 fold enrichment (6-mer frequency, TF over GST control) with ELK4; 1.65 fold enrichment (6-mer frequency, TF over GST control) with ETV2; 1.48 fold enrichment (6-mer frequency, TF over GST control) with ELF3; 1.17 fold enrichment (6-mer frequency, TF over GST control) in the assay with CRX. Further, the binding signal with ETV1 was 1.64 fold enrichment (6-mer frequency, TF over GST control).
